# Reference: PubChem BioAssay AID1159580 (chemical genetic matrix, 2015)
# Where “and” joins values, the source holds several entries; their conditions need not be identical. Identical values can stand only once. Among all 5,500 compounds or so, about 2,000 (36%) were called active. Inconclusive results (about 18%) are left out. The list shows a part of the results. A number with no mark means an inactive call. Cut-off read from the data, not from the text of the source: active = normalized growth mostly below about 0.91 (no sharp cut-off); inconclusive = no clear call, values can overlap the other calls; inactive = mostly above about 0.92.
# Experiment: chemical genetic growth profiling, strain panel (AID 1159580);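 note: tested at 20 µM; growth read once vehicle control cultures reached saturation at 30 °C; 1 = growth at the plate median or of vehicle wells; lower values mean less growth of the strain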
# Settings: S. cerevisiae deletion strains, growth OD
smiles,measurement,setting,value
C=C(C)[C@H]1Cc2c(ccc3c2O[C@@H]2COc4cc(OC)c(OC)cc4[C@@H]2C3=O)O1,normalized growth,"locus YAL013W, strain DEP1, hits give low values",1.01
same,normalized growth,"locus YAL021C, strain ccr4, hits give low values",0.993
same,normalized growth,"locus YAL026C, strain drs2, hits give low values",0.962
same,normalized growth,"locus YAL030W, strain snc1, hits give low values",0.982
same,normalized growth,"locus YBL061C, strain skt5, hits give low values",0.994
same,normalized growth,"locus YBR009C, strain hhf1, hits give low values",0.892 (active)
same,normalized growth,"locus YBR021W, strain FUR4, hits give low values",0.975
same,normalized growth,"locus YBR023C, strain chs3, hits give low values",0.962
same,normalized growth,"locus YBR171W, strain sec66, hits give low values",0.979
same,normalized growth,"locus YBR229C, strain ROT2, hits give low values",1.01
same,normalized growth,"locus YBR231C, strain swc5, hits give low values",1
same,normalized growth,"locus YBR279W, strain paf1, hits give low values",1.06
same,normalized growth,"locus YCL011C, strain gbp2, hits give low values",0.936
same,normalized growth,"locus YCL016C, strain dcc1, hits give low values",0.926
same,normalized growth,"locus YCL029C, strain bik1, hits give low values",1.03
same,normalized growth,"locus YCL061C, strain MRC1, hits give low values",1
same,normalized growth,"locus YCL069W, strain vba3, hits give low values",0.997
same,normalized growth,"locus YCR088W, strain abp1, hits give low values",1.03
same,normalized growth,"locus YDL005C, strain med2, hits give low values",0.99
same,normalized growth,"locus YDL035C, strain GPR1, hits give low values",0.956
same,normalized growth,"locus YDL040C, strain nat1, hits give low values",0.986
same,normalized growth,"locus YDL074C, strain BRE1, hits give low values",0.926
same,normalized growth,"locus YDL101C, strain DUN1, hits give low values",0.992
same,normalized growth,"locus YDL185W, strain tfp1, hits give low values",1.02
same,normalized growth,"locus YDL192W, strain arf1, hits give low values",1.02
same,normalized growth,"locus YDR001C, strain nth1, hits give low values",1.01
same,normalized growth,"locus YDR069C, strain doa4, hits give low values",0.991
same,normalized growth,"locus YDR101C, strain arx1, hits give low values",1
same,normalized growth,"locus YDR137W, strain rgp1, hits give low values",0.853
same,normalized growth,"locus YDR159W, strain sac3, hits give low values",0.984
same,normalized growth,"locus YDR162C, strain NBP2, hits give low values",0.966
same,normalized growth,"locus YDR195W, strain ref2",1.13
same,normalized growth,"locus YDR297W, strain sur2, hits give low values",0.966
same,normalized growth,"locus YDR318W, strain mcm21, hits give low values",1
same,normalized growth,"locus YDR334W, strain swr1, hits give low values",1.04
same,normalized growth,"locus YDR335W, strain msn5, hits give low values",1
same,normalized growth,"locus YDR388W, hits give low values",1.01
same,normalized growth,"locus YDR392W, strain spt3, hits give low values",0.762
same,normalized growth,"locus YDR502C, strain sam2, hits give low values",1
same,normalized growth,"locus YEL003W, strain gim4, hits give low values",0.981
same,normalized growth,"locus YEL037C, strain rad23, hits give low values",1.02
same,normalized growth,"locus YEL061C, strain CIN8 (second series), hits give low values",1.03
same,normalized growth,"locus YEL061C, strain CIN8, hits give low values",1
same,normalized growth,"locus YER015W, strain faa2, hits give low values",0.982
same,normalized growth,"locus YER016W, strain bim1, hits give low values",0.986
same,normalized growth,"locus YER110C, hits give low values",1.11 [resistant] (active)
same,normalized growth,"locus YER111C, strain swi4, hits give low values",1.02
same,normalized growth,"locus YER155C, strain BEM2 (second series), hits give low values",1.07
same,normalized growth,"locus YER155C, strain BEM2, hits give low values",1
same,normalized growth,"locus YER167W, strain BCK2, hits give low values",0.966
same,normalized growth,"locus YFR010W, strain ubp6, hits give low values",1.01
same,normalized growth,"locus YGL078C, strain dbp3, hits give low values",1.01
same,normalized growth,"locus YGL086W, strain mad1, hits give low values",0.993
same,normalized growth,"locus YGL167C, strain pmr1, hits give low values",0.97
same,normalized growth,"locus YGL173C, strain kem1, hits give low values",0.98
same,normalized growth,"locus YGL227W, strain vid30, hits give low values",1.01
same,normalized growth,"locus YGL240W, strain doc1, hits give low values",0.999
same,normalized growth,"locus YGL248W, strain PDE1, hits give low values",0.993
same,normalized growth,"locus YGL253W, strain hxk2, hits give low values",0.964
same,normalized growth,"locus YGR135W, strain pre9, hits give low values",0.996
same,normalized growth,"locus YGR229C, strain SMI1, hits give low values",0.924
same,normalized growth,"locus YGR252W, strain gcn5, hits give low values",0.914
same,normalized growth,"locus YHR013C, strain ard1, hits give low values",1
same,normalized growth,"locus YHR027C, strain rpn1, hits give low values",0.975
same,normalized growth,"locus YHR030C, strain SLT2, hits give low values",1.01 and 0.915
same,normalized growth,"locus YHR079C, strain IRE1 (second series), hits give low values",1.02
same,normalized growth,"locus YHR079C, strain IRE1, hits give low values",0.95
same,normalized growth,"locus YHR094C, strain hxt1, hits give low values",1.02
same,normalized growth,"locus YHR129C, strain ARP1, hits give low values",1.01
same,normalized growth,"locus YHR142W, strain chs7, hits give low values",0.972
same,normalized growth,"locus YHR200W, strain rpn10, hits give low values",0.996
same,normalized growth,"locus YIL066C, strain RNR3, hits give low values",0.968
same,normalized growth,"locus YIL073C, strain SPO22, hits give low values",1.04
same,normalized growth,"locus YIL125W, strain kgd1, hits give low values",1.01
same,normalized growth,"locus YIR030C, strain dcg1, hits give low values",1.02
same,normalized growth,"locus YJL092W, strain hpr5, hits give low values",1.01
same,normalized growth,"locus YJL095W, strain BCK1 (second series), hits give low values",0.967
same,normalized growth,"locus YJL095W, strain BCK1, hits give low values",0.958 and 0.936
same,normalized growth,"locus YJL115W, strain asf1, hits give low values",1.02
same,normalized growth,"locus YJL129C, strain trk1, hits give low values",0.901
same,normalized growth,"locus YJL134W, strain LCB3, hits give low values",1.01
same,normalized growth,"locus YJL154C, strain vps35, hits give low values",1
same,normalized growth,"locus YJL164C, strain tpk1, hits give low values",0.917 (active)
same,normalized growth,"locus YJL166W, strain qcr8, hits give low values",0.932
same,normalized growth,"locus YJL168C, strain set2, hits give low values",1.04
same,normalized growth,"locus YJL187C, strain SWE1 (second series), hits give low values",0.982
same,normalized growth,"locus YJL187C, strain SWE1, hits give low values",0.993
same,normalized growth,"locus YJR043C, strain POL32, hits give low values",0.973
same,normalized growth,"locus YJR066W, strain TOR1, hits give low values",0.851
same,normalized growth,"locus YJR075W, strain HOC1, hits give low values",0.983
same,normalized growth,"locus YKL009W, strain mrt4, hits give low values",1.03
same,normalized growth,"locus YKL068W, hits give low values",1
same,normalized growth,"locus YKL085W, strain MDH1 (second series), hits give low values",1
same,normalized growth,"locus YKL085W, strain MDH1, hits give low values",1
same,normalized growth,"locus YKL160W, strain elf1, hits give low values",0.95
same,normalized growth,"locus YKL190W, strain CNB1, hits give low values",1
same,normalized growth,"locus YKR001C, strain vps1, hits give low values",0.947
same,normalized growth,"locus YKR026C, strain gcn3, hits give low values",1
same,normalized growth,"locus YKR091W, strain srl3, hits give low values",0.991
same,normalized growth,"locus YLL001W, strain dnm1, hits give low values",0.983
same,normalized growth,"locus YLL026W, hits give low values",0.976
same,normalized growth,"locus YLL041C, strain sdh2, hits give low values",0.99
same,normalized growth,"locus YLR027C, strain aat2, hits give low values",0.978
same,normalized growth,"locus YLR039C, strain RIC1, hits give low values",0.936
same,normalized growth,"locus YLR058C, strain SHM2, hits give low values",1.01
same,normalized growth,"locus YLR102C, strain apc9, hits give low values",1.02
same,normalized growth,"locus YLR113W, strain HOG1, hits give low values",0.968
same,normalized growth,"locus YLR221C, strain rsa3, hits give low values",0.921
same,normalized growth,"locus YLR258W, strain gsy2, hits give low values",0.958
same,normalized growth,"locus YLR262C, strain YPT6 (second series), hits give low values",0.83 (active)
same,normalized growth,"locus YLR262C, strain YPT6, hits give low values",0.99
same,normalized growth,"locus YLR268W, strain sec22, hits give low values",0.978
same,normalized growth,"locus YLR320W, strain mms22, hits give low values",0.891
same,normalized growth,"locus YLR330W, strain CHS5, hits give low values",1.02
same,normalized growth,"locus YLR342W, strain FKS1 (second series), hits give low values",1.02
same,normalized growth,"locus YLR342W, strain FKS1, hits give low values",1.01
same,normalized growth,"locus YLR357W, strain rsc2, hits give low values",1.09
same,normalized growth,"locus YLR370C, strain arc18, hits give low values",0.975
same,normalized growth,"locus YLR371W, strain rom2, hits give low values",1.02
same,normalized growth,"locus YLR384C, strain iki3, hits give low values",1.03
same,normalized growth,"locus YLR418C, strain cdc73, hits give low values",0.917
same,normalized growth,"locus YML016C, strain PPZ1, hits give low values",1.01
same,normalized growth,"locus YML032C, strain rad52, hits give low values",1.01
same,normalized growth,"locus YML120C, strain ndi1, hits give low values",0.95
same,normalized growth,"locus YML124C, strain tub3, hits give low values",1.01
same,normalized growth,"locus YMR058W, strain fet3, hits give low values",0.994
same,normalized growth,"locus YMR078C, strain ctf18, hits give low values",1.01
same,normalized growth,"locus YMR125W, strain sto1, hits give low values",1.05
same,normalized growth,"locus YMR129W, hits give low values",1
same,normalized growth,"locus YMR205C, strain PFK2, hits give low values",0.929
same,normalized growth,"locus YMR223W, strain ubp8, hits give low values",1
same,normalized growth,"locus YMR231W, strain pep5, hits give low values",0.983
same,normalized growth,"locus YMR307W, strain GAS1, hits give low values",1
same,normalized growth,"locus YNL067W, strain RPL9B, hits give low values",0.987
same,normalized growth,"locus YNL071W, strain lat1, hits give low values",0.894 (active)
same,normalized growth,"locus YNL128W, strain TEP1, hits give low values",0.995
same,normalized growth,"locus YNL183C, strain NPR1, hits give low values",0.886
same,normalized growth,"locus YNL209W, strain ssb2, hits give low values",0.979
same,normalized growth,"locus YNL233W, strain BNI4, hits give low values",0.976
same,normalized growth,"locus YNL248C, strain rpa49, hits give low values",1.06
same,normalized growth,"locus YNL250W, strain rad50, hits give low values",1.02
same,normalized growth,"locus YNL271C, strain bni1, hits give low values",1.02
same,normalized growth,"locus YNL298W, strain CLA4, hits give low values",1.01
same,normalized growth,"locus YNL307C, strain MCK1, hits give low values",0.962
same,normalized growth,"locus YNL322C, strain KRE1 (second series), hits give low values",0.991
same,normalized growth,"locus YNL322C, strain KRE1, hits give low values",1
same,normalized growth,"locus YNR049C, strain mso1, hits give low values",1.01
same,normalized growth,"locus YNR052C, strain pop2, hits give low values",1.01
same,normalized growth,"locus YOL006C, strain TOP1, hits give low values",0.944
same,normalized growth,"locus YOL012C, strain htz1",0.818
same,normalized growth,"locus YOL147C, strain pex11, hits give low values",1.03
same,normalized growth,"locus YOR001W, strain rrp6, hits give low values",0.967
same,normalized growth,"locus YOR061W, strain CKA2, hits give low values",1
same,normalized growth,"locus YOR069W, strain VPS5, hits give low values",1
same,normalized growth,"locus YOR070C, strain gyp1, hits give low values",0.961
same,normalized growth,"locus YOR080W, strain dia2, hits give low values",0.994
same,normalized growth,"locus YOR083W, strain WHI5, hits give low values",0.969
same,normalized growth,"locus YOR106W, strain vam3, hits give low values",0.974
same,normalized growth,"locus YOR136W, strain idh2, hits give low values",1.01
same,normalized growth,"locus YOR144C, strain elg1, hits give low values",1
same,normalized growth,"locus YOR184W, strain ser1, hits give low values",0.952
same,normalized growth,"locus YOR231W, strain MKK1, hits give low values",0.94
same,normalized growth,"locus YOR265W, strain rbl2, hits give low values",0.973
same,normalized growth,"locus YOR270C, strain vph1, hits give low values",0.853
same,normalized growth,"locus YOR290C, strain snf2, hits give low values",0.985
same,normalized growth,"locus YOR316C, strain cot1, hits give low values",1.01
same,normalized growth,"locus YPL051W, strain arl3, hits give low values",0.963
same,normalized growth,"locus YPL055C, strain LGE1, hits give low values",0.942
same,normalized growth,"locus YPL078C, strain atp4, hits give low values",1.03
same,normalized growth,"locus YPL106C, strain sse1, hits give low values",0.977
same,normalized growth,"locus YPL240C, strain hsp82, hits give low values",0.975
same,normalized growth,"locus YPL241C, strain CIN2, hits give low values",1.01
same,normalized growth,"locus YPL256C, strain CLN2, hits give low values",0.942
same,normalized growth,"locus YPR119W, strain clb2, hits give low values",1.01
same,normalized growth,"locus YPR141C, strain kar3, hits give low values",1.04
same,normalized growth,"locus YPR163C, strain tif3, hits give low values",0.933
same,normalized growth,"locus YPR167C, strain met16, hits give low values",1
same,normalized growth,"strain wtn01, hits give low values",1.03
